KB-V1 cytotox: KB-V1 MDR subline cytotoxicity; KB-V1 MDR cells viability, CellTiter-Glo, 72 h; Potency, µM (top dose mostly 46.1 µM), actives largely listed as cytotoxic; 3.4% of 400,000 active; AID 1347076; further: nearly all actives have a fitted effect of over 60% in size
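Readout: CellTiter-Glo luminescence, 10 min after addition. Cells: KB-V1 MDR subline, 72 h at 37 degrees C with compound. Analysis: corrected, normalized data fitted to concentration-effect curves.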
KB-3-1 cytotox: kills parental KB-3-1 adenocarcinoma cells; KB-3-1 viability, CellTiter-Glo ATP luminescence, 72 h; Potency, µM (titrated, usually from 46.1 µM), hits mostly cytotoxic; 1.4% of 400,000 active; AID 1347075; further: nearly all actives have a fitted effect of over 60% in size
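Cells are dispensed, compounds pinned in, plates held at 37 °C for 72 h, then CellTiter-Glo is added and luminescence read after 10 minutes. Cell line: parental KB-3-1 in phenol-red-free DMEM, 10% FBS.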
DT40 TDP1 no CPT: qHTS for Inhibitors of human tyrosyl-DNA phosphodiesterase 1 (TDP1): qHTS in cells in absence of CPT; DT40 Tdp1-/- hTDP1 cells, no CPT, ATP luminescence, 48 h; Potency, µM (titrated, usually from 46.2 µM), usual class: inhibitors; 15% of 420,000 active; further: nearly all actives have a fitted effect of over 55% in size
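Stably hTDP1-transfected Tdp1-null chicken DT40 cells were treated with library compounds minus camptothecin and grown for at least 48 hr at 37 °C, after which cellular ATP was quantified by luminescence.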
DT40 TDP1 CPT: DT40-hTDP1 cell growth loss with CPT; 12% of 420,000 active; chicken DT40 Tdp1-/-;hTDP1 cells + 20 nM CPT, ATP luminescence, 48 h; Potency, µM (highest dose often 46.2 µM), most hits filed as inhibitors; AID 686979; further: nearly all actives have a fitted effect of over 55% in size
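Cell growth measured by CellTiter-Glo luminescence after a minimum 48 h, 37 C compound exposure with 20 nM CPT in Tdp1-knockout DT40 cells stably expressing hTDP1, seeded 400/well; qHTS titration format.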
HT1080 IDH1KD tx: toxicity to HT-1080 IDH1 knockdown cells (counter line); HT-1080 IDH1 knockdown viability, ATP luminescence, 48 h; Potency, µM (highest dose often 46.1 µM), hits mostly cytotoxic; 2% of 360,000 active; AID 686971
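Viability of IDH1-knockdown HT-1080 fibrosarcoma cells was assessed by CellTiter-Glo after 48 h at 37 °C with titrated compound; concentration-effect curves were classified by fit quality and response size.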
HT1080NT lethal: kills 2HG-producing HT-1080-NT fibrosarcoma cells; Potency, µM (highest dose often 46.1 µM), actives largely listed as cytotoxic; HT-1080-NT fibrosarcoma viability, CellTiter-Glo ATP luminescence, 48 h; AID 686970; 1.6% of 360,000 active;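 further: NT is the 2HG producing partner of a matched IDH1 knockdown line; nearly all actives have a fitted effect of over 55% in size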
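Viability of the 2HG-overproducing fibrosarcoma line after 48 hours of compound exposure at 37 degrees C was determined by luminescence with CellTiter-Glo, and concentration-effect curves were then fitted and categorized.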
Each line names hits and unclear results; the compound was inactive in the other large screens. Hits are enriched below; roughly 19% of the tested compounds scored in any of these assays. The call rests on the fitted dose curve; in most records, active means well fitted curve in the direction sought with a large enough effect; inconclusive means small, poorly fitted or top-dose-only effect, or another doubt; inactive means no such curve, though single readings can be large; an effect the other way counts as inactive or inconclusive.

Cc1ccsc1/C=N/NC(=O)C1C(=O)NCC1c1ccccc1 (stereo not given)	none
CCc1ccccc1NS(=O)(=O)c1ccc2c(c1)CCN2C(=O)C1CC1	DT40 TDP1 no CPT inconclusive, DT40 TDP1 CPT inconclusive (no result: HT1080 IDH1KD tx, HT1080NT lethal)
CCCCn1nnnc1C(c1ccccc1)N1CCN(c2ncccc2C(F)(F)F)CC1 (stereo not given)	KB-V1 cytotox inconclusive, KB-3-1 cytotox inconclusive, DT40 TDP1 no CPT 18µM, DT40 TDP1 CPT inconclusive, HT1080 IDH1KD tx inconclusive, HT1080NT lethal inconclusive
O=C1NC(=O)C2(CCC(C3CCCCC3)CC2)N1 (stereo not given)	KB-V1 cytotox 4.1µM, KB-3-1 cytotox inconclusive
CCOc1ccc(OCC)c(S(=O)(=O)n2ccnc2C)c1	none
COc1cccc(NC(=O)CSc2nc3ccc(NC(=O)c4ccco4)cc3s2)c1	KB-V1 cytotox inconclusive, KB-3-1 cytotox inconclusive, DT40 TDP1 no CPT 18µM, DT40 TDP1 CPT 13µM (no result: HT1080 IDH1KD tx, HT1080NT lethal)
CCCCN(Cc1ccco1)C(=O)c1cc2c(=O)[nH]c3ccc(C)cc3c2s1	DT40 TDP1 no CPT inconclusive, DT40 TDP1 CPT inconclusive
O=C(Nc1cccc(F)c1)c1ccc(-c2cccnc2)c2ccoc12	DT40 TDP1 no CPT inconclusive, DT40 TDP1 CPT inconclusive, HT1080NT lethal inconclusive
COc1ccc(-n2c3c(c(=O)[nH]c2=O)C(C(F)(F)F)(C(F)(F)F)N=C(CC(C)C)N3)cc1	KB-V1 cytotox inconclusive
COc1cccc(NC(=O)CN(C)CC(=O)c2c(C)[nH]c3ccccc23)c1	DT40 TDP1 no CPT inconclusive, DT40 TDP1 CPT inconclusive
O=C(CN1CCc2ccccc21)NC(=O)NC1CCCCC1	DT40 TDP1 no CPT inconclusive, DT40 TDP1 CPT inconclusive
COc1ccc(NC(=O)CN(C)CC(=O)c2c(C)[nH]c3ccccc23)cc1	KB-V1 cytotox 7.3µM, DT40 TDP1 no CPT inconclusive, DT40 TDP1 CPT inconclusive
O=C(C1CCC1)N1CCc2cc(S(=O)(=O)NCC3COc4ccccc4O3)ccc21 (stereo not given)	KB-V1 cytotox inconclusive, DT40 TDP1 CPT inconclusive
COc1ccc(-c2csc(C(O)c3ccc(OC)cc3)n2)cc1 (stereo not given)	DT40 TDP1 no CPT inconclusive, DT40 TDP1 CPT inconclusive, HT1080 IDH1KD tx inconclusive, HT1080NT lethal inconclusive
Fc1ccccc1N1CCN(C(c2cccs2)c2nnnn2CCc2ccccc2)CC1 (stereo not given)	DT40 TDP1 no CPT inconclusive, DT40 TDP1 CPT inconclusive
CC(=O)c1c(C)[nH]c(C(=O)OCC(=O)Nc2ccc3c(c2)OCCO3)c1C	KB-V1 cytotox 20.6µM, KB-3-1 cytotox inconclusive, DT40 TDP1 no CPT 20.6µM, DT40 TDP1 CPT inconclusive
Cc1ccc(Cl)cc1NC(=O)COC(=O)C12CC3CC(CC(C3)C1)C2	none
Cc1ccc(NC(=O)CSc2nc3ccc(NC(=O)c4cccc(Cl)c4)cc3s2)c(C)c1	DT40 TDP1 no CPT inconclusive, DT40 TDP1 CPT inconclusive (no result: HT1080 IDH1KD tx, HT1080NT lethal)
COC(=O)c1cc(Br)ccc1N(Cc1cc(OC)cc(OC)c1)S(C)(=O)=O	KB-V1 cytotox inconclusive, DT40 TDP1 no CPT 16µM, DT40 TDP1 CPT inconclusive
Cc1ccc(Cn2ncc3c(N4CCCC4)ncnc32)cc1	DT40 TDP1 no CPT inconclusive, DT40 TDP1 CPT inconclusive
O=C(Nc1ccc2nc(-c3cccs3)c(-c3cccs3)nc2c1)N1CCOCC1	KB-V1 cytotox 16µM, DT40 TDP1 no CPT 13µM, DT40 TDP1 CPT inconclusive, HT1080 IDH1KD tx inconclusive
CCCCCCC[n+]1ccc(/C=C/c2c(C)[nH]c3ccccc23)cc1	KB-3-1 cytotox 0.65µM, DT40 TDP1 no CPT 0.32µM, DT40 TDP1 CPT 0.32µM (no result: HT1080 IDH1KD tx, HT1080NT lethal)
Cc1cccn2c(Nc3ccc4c(c3)OCCO4)c(-c3ccc(Br)o3)nc12	KB-V1 cytotox inconclusive, DT40 TDP1 no CPT inconclusive, DT40 TDP1 CPT inconclusive (no result: HT1080 IDH1KD tx, HT1080NT lethal)
Cc1ccc(NC(=O)/C=N/OCC(=O)NCc2ccccc2Cl)cc1	DT40 TDP1 CPT inconclusive
CCOC(=O)CCN(C(=S)Nc1ccccc1)C1CCCCC1	KB-3-1 cytotox inconclusive
CN(C)c1ccc(-c2csc(C(O)c3ccccc3)n2)cc1 (stereo not given)	DT40 TDP1 no CPT inconclusive, DT40 TDP1 CPT inconclusive
Cc1ccc(Nc2c(N)c(=O)oc3ccccc23)cc1	KB-V1 cytotox inconclusive, KB-3-1 cytotox inconclusive, DT40 TDP1 no CPT 25.9µM, DT40 TDP1 CPT inconclusive, HT1080 IDH1KD tx inconclusive, HT1080NT lethal inconclusive
CCCCCCCCCCCC[n+]1ccc2ccccc2c1	DT40 TDP1 no CPT 0.335µM, DT40 TDP1 CPT 0.531µM (no result: KB-V1 cytotox, KB-3-1 cytotox, HT1080 IDH1KD tx, HT1080NT lethal)
COc1ccc(-c2ccc3c(c2)S(=O)(=O)c2cccc(C(=O)NC4CCCC4)c2C3=O)cc1OC	none
Cc1ccc(N2C(=O)CCSC23C(=O)N(Cc2ccc(F)cc2)c2ccccc23)cc1 (stereo not given)	KB-V1 cytotox inconclusive, DT40 TDP1 no CPT 8.2µM, DT40 TDP1 CPT 8.2µM (no result: HT1080 IDH1KD tx, HT1080NT lethal)
Cc1ccc(C=Nc2ccccc2C(N)=O)s1	KB-3-1 cytotox 23.1µM, DT40 TDP1 no CPT 3.66µM, DT40 TDP1 CPT 4.11µM, HT1080 IDH1KD tx 3.26µM, HT1080NT lethal 5.17µM
CCc1cccc(C)c1NC(=O)c1nc2ccccc2nc1N1CCCCC1	DT40 TDP1 CPT inconclusive (no result: HT1080 IDH1KD tx, HT1080NT lethal)
COc1ccc(-c2nc(S(=O)(=O)c3ccccc3)c(N3CCCC3)o2)cc1	none
O=c1[nH]cnc(O)c1C(c1ccc2c(c1)OCO2)c1c(O)nc[nH]c1=O	none
COc1ccc2cc1Oc1cc3c(cc1OC)CC[N+](C)(C)[C@H]3Cc1ccc(cc1)Oc1c(OC)c(OC)cc3c1[C@@H](C2)[N+](C)(C)CC3	DT40 TDP1 no CPT inconclusive (no result: KB-V1 cytotox, KB-3-1 cytotox, HT1080 IDH1KD tx, HT1080NT lethal)
O=C(c1ccncc1)N1N=C(c2ccc(Br)cc2)CC1c1ccccc1O (stereo not given)	KB-V1 cytotox 20.6µM, DT40 TDP1 no CPT inconclusive, DT40 TDP1 CPT inconclusive, HT1080 IDH1KD tx inconclusive, HT1080NT lethal inconclusive
CCC[C@@H]1CCCC/C=C\CCCC(=O)OCCN1C(=O)OC(C)(C)C	DT40 TDP1 no CPT inconclusive, DT40 TDP1 CPT inconclusive
CC(C)c1ccccc1NC(=O)COC(=O)c1cc([N+](=O)[O-])ccc1N1CCOCC1	DT40 TDP1 no CPT 18µM, DT40 TDP1 CPT inconclusive
C=C(C)Cn1c(CCCNC(=O)C(C)(C)C)nc2ccccc21	DT40 TDP1 no CPT 23µM, DT40 TDP1 CPT 16µM
CC(C)c1ccc(C2(C)NC(=O)N(C(C)C(=O)Nc3ccc(N4CCOCC4)cc3)C2=O)cc1 (stereo not given)	DT40 TDP1 no CPT 26µM, DT40 TDP1 CPT 15µM
Cc1cc(C)nc(SCC(=O)NN=C2CCCC2)n1	DT40 TDP1 no CPT 21µM, DT40 TDP1 CPT inconclusive
Cc1ccc(C(=O)NCC(c2ccc3c(c2)OCO3)N2CCN(c3ccc(F)cc3)CC2)cc1 (stereo not given)	DT40 TDP1 no CPT 1.5µM, DT40 TDP1 CPT 2.9µM (no result: HT1080 IDH1KD tx, HT1080NT lethal)
Cc1ccc(NC(=O)CSCC(=O)Nc2ccccc2N2CCCCC2)cc1	KB-V1 cytotox inconclusive, DT40 TDP1 no CPT inconclusive, DT40 TDP1 CPT inconclusive
